High-throughput results: PubChem, National Center for Advancing Translational Sciences (NCATS)
Hits are enriched below; roughly 12% of the tested compounds scored in any of these assays.
HP1b binding inh: blocks HP1-beta chromodomain binding to methylated histone tails | AlphaScreen HP1-beta / biotin-H3K9me3 peptide binding | P83916 | 390,000 compounds, 0.56% hits | AID 540317 | Potency, µM (top dose mostly 114 µM), without a hit: top-dose activity change, negative = inhibition, most hits filed as inhibitors; further: nearly all actives have a fitted effect of over 70% in size
Target sequence (P83916 whole entry, looked up): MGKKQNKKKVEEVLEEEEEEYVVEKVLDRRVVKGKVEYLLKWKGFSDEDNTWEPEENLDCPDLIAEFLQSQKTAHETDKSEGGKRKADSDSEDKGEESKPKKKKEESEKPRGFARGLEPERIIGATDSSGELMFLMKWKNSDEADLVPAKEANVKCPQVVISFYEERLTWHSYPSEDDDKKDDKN
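HP1-beta protein (50 nM final) preincubated 30 min at room temperature with biotinylated H3(1-18)K9me3 peptide (50 nM) in PBS pH 7.4, 0.01% Tween-20, then compound added for 30 min. AlphaScreen streptavidin donor/nickel chelate acceptor beads (10 ug/mL final), 30 min dark, luminescence read.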
JMJD2A Tudor inh: inhibitors of human JMJD2A Tudor domain | O75164 | AlphaScreen JMJD2A-Tudor / H3K4me3 peptide binding | Potency, µM (top dose mostly 114 µM), for inactives: top-dose activity change, negative = inhibition, hits mostly inhibitors | 390,000 compounds, 4.4% hits | AID 504339; further: on the % scale 0 is the no-effect control and ±100 the full control effect; nearly all actives have a fitted effect of over 50% in size
BAZ2B block: inhibitors of human BAZ2B bromodomain | AlphaScreen BAZ2B-H3K14Ac peptide displacement | Potency, µM (doses to about 114 µM), for the others: at the top dose activity change, negative = inhibition, actives largely listed as inhibitors | Q9UIF8 | 360,000 compounds, 4.4% hits; further: on the % scale 0 is the no-effect control and ±100 the full control effect; nearly all actives have a fitted effect of over 60% in size
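Multi-concentration screen (max 110 uM) measuring displacement of acetylated histone H3 peptide from BAZ2B by AlphaScreen, using 50 nM protein, 50 nM peptide and 10 ug/mL streptavidin donor plus Ni-chelate acceptor beads.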
Sfp inh: inhibitors of Bacillus subtilis Sfp phosphopantetheinyl transferase; 310,000 compounds, 3.5% hits; Biochemical Sfp PPTase activity, qHTS; Q9F4F7; AID 1490; Potency, µM, inactives show largest response in the series, negative = inhibition, hits mostly inhibitors;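 further: the enzyme is Sfp with the accession as filed and its product quenches rhodamine fluorescence; 0% = enzyme reaction without inhibitor and -100% = no enzyme wells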
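Sfp 15 nM + cpd, 15 min RT; start w/ rhodamine-CoA 5 uM, BHQ-2-YbbR 12.5 uM (final); 50 mM Hepes pH 7.6, 10 mM MgCl2, 0.01% NP-40, 0.01% BSA; read 525/598 nm at 0 and 30 min.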
G9a inh: G9a (human) methyltransferase inhibition | 350,000 compounds, 8.8% hits | G9a H3K9 monomethylation, AlphaScreen, 2 h | AID 504332 | Q96KQ7 | Potency, µM (highest dose often 102 µM), for the others: top-dose activity, negative = inhibition, most hits filed as inhibitors; further: on the % scale 0 is the no-effect control and ±100 the full control effect; nearly all actives have a fitted effect of over 75% in size
Target sequence (Q96KQ7 913-1193 limits assumed): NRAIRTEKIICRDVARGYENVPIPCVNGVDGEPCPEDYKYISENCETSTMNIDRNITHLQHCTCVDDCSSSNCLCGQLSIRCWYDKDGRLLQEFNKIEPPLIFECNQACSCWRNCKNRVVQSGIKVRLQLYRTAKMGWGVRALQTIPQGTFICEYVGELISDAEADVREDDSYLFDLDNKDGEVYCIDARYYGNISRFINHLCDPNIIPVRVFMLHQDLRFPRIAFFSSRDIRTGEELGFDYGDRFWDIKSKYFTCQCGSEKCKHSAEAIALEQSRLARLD
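Methyltransferase reactions run at room temperature for 2 h (20 nM enzyme, 500 nM biotin-H3K9 peptide, 20 uM SAM) after a 15 min compound preincubation; product detected by AlphaScreen beads and anti-H3K9me1 antibody.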
Starred values were filed as active, the others as inactive; ? = inconclusive; / = not tested or not shown; ! = not active in a repeat; [ ] = another dose, or the depositor's remark. The call rests on the fitted dose curve; in most records, active means well fitted curve in the direction sought with a large enough effect; inconclusive means small, poorly fitted or top-dose-only effect, or another doubt; inactive means no such curve, though single readings can be large; an effect the other way counts as inactive or inconclusive. Potency means the concentration at half of the fitted maximal effect.

SMILES	HP1b binding inh	JMJD2A Tudor inh	BAZ2B block	Sfp inh	G9a inh
Cc1cc(C)n(-c2nnc(NCc3ccc(Cl)cc3)nn2)n1	?	40µM*	?	14%	-35%
COC(=O)N1C2CC3(C)CC(=O)CC1(C)C3c1ccccc12 (stereo not drawn)	/	/	/	-1%	/
Cc1nc2nc(SCC(=O)N3CCOCC3)nn2c(C)c1Cc1c(F)cccc1Cl	27%	-15%	1%	?	22µM*
CCOC(=O)Nc1sc2c(c1C#N)CCC(C)C2 (stereo not drawn)	20%	5%	14%	?	-3%[59 µM]
c1ccc(-c2cncn2-c2ccccc2)cc1	-5%	?	50µM*	/	2%[2.33 µM]
O=C(Nc1sc2c(c1C(=O)NCc1ccccc1)CCCC2)c1cc(=O)c2ccccc2o1	?	-18%	-12%	/	11µM*
CCCOc1ccc(OCCOCCNCc2ccccc2)cc1	?	18µM*	?	-16%	32µM*
Cc1ccc(N2C(=O)C(Cl)=C(N3CCOCC3)C2=O)cc1Cl	57%	?	-2%	-9%	-22%[59 µM]
Cc1ccc(SCC(=O)Nc2ccc(N3CCOCC3)cc2)cc1	13%	-7%	-20%	16%	-27%
CC1=C(C(=O)O)N2C(=O)[C@@H](NC(=O)[C@H](N)c3ccc(O)cc3)[C@H]2SC1	3%	-20%	/	/	/
C/C(=N\NC(=S)NCC(C)(C)C)c1cc(F)cc(F)c1O	9%	-25%	7.1µM*	23%	-1%
Cc1cccc(NC(=O)CSCC(=O)Nc2ccc(S(=O)(=O)N3CCCCC3)cc2)c1	49%	-14%	-2%	/	32µM*
CCOC(=O)C1CCCN(C(=O)c2ccc3[nH]c4c(c3c2)CC(C)CC4)C1 (stereo not drawn)	?	?	50µM*	/	?
COc1ccc(Cl)cc1NC(=O)c1ccc2c(c1)CCN2S(C)(=O)=O	59%	-25%	-7%	/	21%[59 µM]
CCC(C)(C)c1nnc(NC(=O)C2CC(=O)N(CCc3ccc(F)cc3)C2)s1 (stereo not drawn)	-9%	-9%	2%	-6%	45µM*
C#CCOCCOCCOCCNc1nc(N2CCN(C(=O)[C@H](CCCCN)n3cc([C@@H](N)C(C)CC)nn3)CC2)nc(N2CCN(C(=O)[C@H](Cc3ccc(O)cc3)n3cc([C@@H](N)CC(C)C)nn3)CC2)n1 (stereo partly drawn)	26%	?	79µM*	8%	?
O=C(c1ccc2c(c1)N(Cc1cccc(Cl)c1)C(=O)c1ccccc1S2(=O)=O)N1CCCCCC1	31%	-28%	2%	/	-25%[59 µM]
CC(C)(C)C(=O)Nc1ccc2nc(SCC(=O)N3CCCC3)sc2c1	91%	-2%	-16%	/	-1%[59 µM]
CCN(CC)S(=O)(=O)c1ccc(N2CCCC2)c(NC(=O)C2CSC3(C)CCC(=O)N23)c1 (stereo not drawn)	16%	-6%	-11%	/	?
COc1cc(-c2nn3c(-c4cc(-c5ccccc5)n[nH]4)nnc3s2)cc(OC)c1OC	1%[57 µM]	-23%[57.1 µM]	/	/	/
Cc1c(P(=S)(c2ccccc2)c2ccccc2)[n+]2ccccc2n1CCCc1ccccc1	/	-17%	/	/	/
CC1(c2ccccc2)CC(C)(C)N2C(=O)C3(C(C#N)=C(N)Oc4cc(O)ccc43)c3cccc1c32 (stereo not drawn)	?	?	-38%	8%	-15%[59 µM]
Cc1noc(C)c1-c1nc(N(C)Cc2ccco2)c2ccccc2n1	/	/	/	79µM*	-31%[0.501 µM]
O=C(CNCc1ccc(Cl)cc1)NCc1ccco1	?	79µM*	50µM*	-16%	5.6µM*
O=C(Nc1ccc(F)cc1F)c1cccc(C(=O)Nc2ccc(F)cc2F)n1	32%	-10%	-30%	-8%	/
SMILES	HP1b binding inh	JMJD2A Tudor inh	BAZ2B block	Sfp inh	G9a inh
Cc1ccc(C2C=C(c3ccccc3)Nc3nc(NS(C)(=O)=O)nn32)cc1 (stereo not drawn)	22%	-5%	0%	/	20µM*
CCCOc1cccc(C(=O)NC(=S)Nc2ccc(N3CCN(C)CC3)cc2)c1	?	?	-12%	3%	-16%[59 µM]
O=c1cc(C(F)(F)F)[nH]c(=S)n1-c1ccccc1	?	79µM*	-26%	35µM*	8.9µM*
COc1ccc(S(=O)(=O)NCC(c2ccco2)N2CCOCC2)cc1C (stereo not drawn)	29%	-13%	-3%	/	16%[59 µM]
COc1cc(NC(=S)Nc2cccnc2)cc(OC)c1	-16%	-10%	-25%	?	16µM*
CCC(=O)Nc1ccc(C(=O)COC(=O)c2nc3nccc(C)n3n2)cc1	?	40µM*	10µM*	/	5%[12.7 µM]
CC(=O)Nc1ccc(NC(=O)C(C)OC(=O)C2(c3ccc(Cl)cc3)CCCC2)cc1 (stereo not drawn)	20%	-29%	-24%	9%	50µM*
CN1CCC(N(C)S(=O)(=O)c2ccc(NC(=O)COc3cccc(Cl)c3)cc2)CC1	-2%	-22%	3%	/	40µM*
CCSc1ccccc1C(=O)NCc1cccnc1	21%	-16%	-12%	-4%	8.9µM*
COc1ccc(CN2CCN(Cc3ccc4ccccc4c3)CC2)cc1OC	25µM*	2.8µM*	16µM*	?	-1%[2.33 µM]
COCCNc1nc2c(c(=O)n(C)c(=O)n2C)n1Cc1c(F)cccc1Cl	17%	-6%	0%	/	2%[59 µM]
O=C(O)c1ccc2c(c1)OCO2	/	/	/	10%	/
COc1ccc(OCCNC(=O)c2ccc(C)cc2)cc1	12%	4%	-3%	3%	-10%
O=C(CSc1ccc2nnc(-c3ccc(F)cc3)n2n1)NCC1CCCO1 (stereo not drawn)	13%	-30%	3%	-6%	20µM*
COc1cccc(NS(=O)(=O)c2ccc3c(c2)N(C)C(=O)CC(=O)N3C)c1	22%	-7%	-1%	/	?
O=C(O)c1cccc(NC(=O)c2cn(-c3ccccc3)nc2-c2ccncc2)c1	?	-31%	?	-2%	32µM*
COc1ccc(/C=C/C(=O)CC(=O)/C=C/c2cccc(O)c2OC)cc1O	/	/	/	32µM*!	?
COc1ccc2[nH]c(=O)c(CNc3ccccc3OC)cc2c1	-15%	?	?	16µM*	35µM*
CC(Sc1n[nH]c(=O)[nH]c1=O)C(=O)OCc1ccccc1 (stereo not drawn)	27%	-11%	10%	79µM*	?
O=C(c1cnccn1)N1CCC2(CC1)CCN(c1ccccn1)CC2	/	/	/	15%	-3%[12.7 µM]
Cc1cc(NC(=S)Nc2cccc3ccccc23)n[nH]1	-14%	-23%	-25%	-7%	1.1µM*
